FLuc modulator: inhibits or activates purified firefly luciferase, miR-21 counter-screen; P08659; purified FLuc, Km substrates, luminescence inhibition; Potency, µM (doses to about 57.5 µM), for the others: at the top dose activity change, negative = inhibition, usual class: inhibitors; 360,000 tested, 6.9% active;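 also: plate controls were vehicle for no effect and reference inhibitor for full effect; nearly all actives have a fitted effect of over 55% in size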
Target sequence (P08659 whole entry, looked up): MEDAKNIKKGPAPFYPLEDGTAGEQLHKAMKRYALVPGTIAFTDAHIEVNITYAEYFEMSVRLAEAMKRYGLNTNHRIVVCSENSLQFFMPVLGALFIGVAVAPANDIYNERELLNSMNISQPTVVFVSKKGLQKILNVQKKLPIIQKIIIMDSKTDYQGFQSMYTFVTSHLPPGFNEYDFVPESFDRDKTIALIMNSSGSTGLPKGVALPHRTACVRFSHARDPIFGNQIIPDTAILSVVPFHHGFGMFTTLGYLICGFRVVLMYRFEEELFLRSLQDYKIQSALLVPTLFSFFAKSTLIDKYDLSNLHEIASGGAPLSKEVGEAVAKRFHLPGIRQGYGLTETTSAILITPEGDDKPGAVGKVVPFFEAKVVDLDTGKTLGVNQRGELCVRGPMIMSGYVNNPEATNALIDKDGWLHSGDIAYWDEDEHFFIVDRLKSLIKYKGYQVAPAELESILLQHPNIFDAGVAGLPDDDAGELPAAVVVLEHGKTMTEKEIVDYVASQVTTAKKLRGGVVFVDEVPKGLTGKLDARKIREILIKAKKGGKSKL
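Purified P. pyralis luciferase (10nM final) with 10uM D-luciferin and 10uM ATP (Km levels) in 50mM Tris acetate pH 7.5, 10mM Mg acetate, 0.01% Tween-20, 0.05% BSA; qHTS 6-point titration, ~60 µM downward; luminescence read.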
ELG1 genotox: genotoxicity induction in ELG1-luciferase HEK293T cells; 330,000 tested, 1.3% active; AID 504466; HEK293T ELG1-luciferase reporter, luminescence, 16 h; Potency, µM (highest dose often 46 µM), without a hit: top-dose activity change, positive = activation, actives largely listed as activators; also: % of control where 0% means no effect; nearly all actives have a fitted effect of over 60% in size
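Luminescence read-out: rising ELG1-luciferase signal, reflecting elevated ELG1 protein under genetic stress, flags genotoxic compounds. Cells were treated for 16 hr at 37 °C before ONE-Glo detection.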
Rab9 promoter act: activators of Rab9 promoter | Huh7 Rab9 promoter-luciferase reporter, luminescence, 24 h | Potency, µM (doses to about 9.22 µM), for inactives: at the highest dose activation, negative = inhibition, hits mostly activators | 320,000 tested, 2.8% active | AID 485297; also: % of control where 0% means no effect; nearly all actives have a fitted effect of over 60% in size
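Promoter activation is measured as luciferase luminescence in Huh7 cells stably transfected with a Rab9 promoter–luciferase construct, following 24 h compound exposure at 37 °C and 10 min reagent incubation at ambient temperature.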
SMN2 splice enh: enhancers of SMN2 splice variant expression. 210,000 tested, 2.8% active. Potency, µM (doses to about 46.1 µM), without a hit: top-dose activity change, positive = activation, most hits filed as activators. HEK293 SMN2-luciferase splicing reporter, luminescence, 30-36 h; also: % of control where 0% means no effect; nearly all actives have a fitted effect of over 55% in size
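qHTS luciferase splicing reporter: luminescence rises when SMN2 exon 7 is included in transfected HEK293 cells. Compound exposure lasted 30-36 h at 37C, with 4.5 mM final sodium butyrate as control, followed by a ONE-Glo read.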
NPC1 promoter act: NPC1 promoter activation; Huh7 NPC1 promoter luciferase reporter, 24 h; Potency, µM (highest dose often 9.22 µM), inactives show top-dose activation, usual class: activators; 320,000 tested, 2.4% active; AID 485313; also: % of control where 0% means no effect; nearly all actives have a fitted effect of over 60% in size
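Huh7 reporter cells (NPC1 promoter driving luciferase) are dosed with compound for 24 h at 37 °C, 5% CO2; luciferase detection reagent is then added and luminescence measured after 10 min at ambient temperature.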
Numbers without * were called inactive; ? = inconclusive; · = not tested or not shown; ! = a repeat was not active; [ ] = remark or other dose. In the library only some 7.4% were active in any assay of this set; here they are far more common. Calls follow the shape of the dose curve; as a rule, active = well fitted curve in the direction sought with a large enough effect; inconclusive = small, poorly fitted or top-dose-only effect, or another doubt; inactive = no such curve, though single readings can be large; an effect the other way counts as inactive or inconclusive. Potency is read from the fitted curve at half-maximal effect.

SMILES	FLuc modulator	ELG1 genotox	Rab9 promoter act	SMN2 splice enh	NPC1 promoter act
Cc1ccccc1OCC(=O)Nc1ccc2nc(SCc3ccccc3)sc2c1	-1.8%	·	·	·	·
C(=C\c1ccccc1)/C=N/Nc1nc(N2CCOCC2)nc(N2CCOCC2)n1	2.2%	-0.6%	-7.1%	-4.0%	1.5%
CC(=O)c1ccccc1NC(=O)c1ccc2c(c1)NC(=O)C(C)S2 (configuration not stated)	15.1µM*	?	?	·	?
COC(=O)c1ccc(-c2sc3nc(N4CCOCC4)c4c(c3c2N)CC(C)(C)OC4)o1	-2.2%	0.7%	-0.4%	31.6µM*	1.2%
CCOc1ccccc1NC(=O)CN1C(=O)C2(SCC(=O)N2c2ccc(C)cc2)c2ccccc21 (configuration not stated)	-6.5%	·	·	·	·
CCCSc1nc(N)nc(-c2cccs2)c1C#N	21.3µM*	13.9%	16.4%	17.0%	2.8%
COc1cc2c(cc1OC)C(C)N(S(=O)(=O)c1cn(C)c(C)n1)CC2 (configuration not stated)	1.4%	0.2%	-1.4%	·	-0.5%
Cn1nnnc1SCC(=O)Nc1nc2c(s1)CCCC2	12µM*	8.2µM*	3.16µM*	·	?
CCCSc1ncc(Cl)c(C(=O)Nc2ccc(OC)cc2OC)n1	-3.5%	·	·	6.4%	·
COc1ccc2c(c1)Cc1sc(NC(=O)c3cccnc3)nc1-2	?	-4.8%	15.5%	-28.7%	-0.1%
Cc1ccc(N(CC(=O)NC2CCCCC2)C(=O)CCCC(=O)Nc2ccccn2)cc1	-1.9%	-3.3%	-1.6%	·	-2.7%
CCCCOC(=O)c1ccc(NC(=O)c2cc(=O)c3ccccc3o2)cc1	0.0%	·	·	4.0%	·
CCc1ccc(C(=O)/C=C/c2cnn(C)c2C)s1	0.601µM*	13µM*	3.55µM*	12.6µM*	3.98µM*
O=C(c1ccco1)N1CCN(C(=O)c2cn(-c3ccccc3)nc2-c2ccccc2)CC1	6.01µM*	5.5%	2.8%	·	14.4%
O=C(Nc1ccc(F)c(Cl)c1)c1ccc2c(Cl)c3c(nc2c1)CCCC3	-3.2%	·	·	6.6%	·
CC(=O)Nc1ccc(S(=O)(=O)NCc2nc(-c3ccccc3C)no2)cc1	0.2%	-2.8%	-1.4%	·	1.2%
COc1ccc(Nc2nc(N)nc(CSc3nnc(C)s3)n2)cc1	26.9µM*	?	?	22.4µM*	26.4%
CC(C(=O)NCc1cccc(Br)c1)n1ncn2cccc2c1=O (configuration not stated)	13.5µM*	·	·	·	·
CNS(=O)(=O)c1cn(CC(=O)N2CCN(c3ccc(C(C)=O)cc3)CC2)cc1S(=O)(=O)NC	-6.1%	·	·	·	·
CC(=O)N1N=C(c2ccccc2)CC1c1ccc(F)cc1 (configuration not stated)	2.1%	0.1%	-1.6%	·	-3.6%
N#C/C(=C\c1ccc(OCCN2CCOCC2)cc1)C(=O)Nc1ccccc1	-6.4%	2.3%	4.9%	·	-4.7%
CNc1nc(-c2ccccc2)[n+](-c2ccc(C)cc2)s1	6.75µM*	0.5%	11.8%	·	13.4%
c1ccc(CCc2nc3ccccc3[nH]2)cc1	16.9µM*	?	?	·	?
COc1cccc(/C=C/C(=O)Nc2ccc3c(c2)OCCO3)c1OC	0.757µM*	1.3µM*	0.398µM*	2.82µM*	0.398µM*
Cc1ccc(NC(=O)Cn2c(C)cc(C)c(C#N)c2=O)c(Cl)c1	-0.4%	-0.8%	-0.1%	1.5%	-2.2%
SMILES	FLuc modulator	ELG1 genotox	Rab9 promoter act	SMN2 splice enh	NPC1 promoter act
Cc1ccc(-c2nn3c(-c4ccccc4)nnc3c3ccccc23)cc1	0.9%	·	·	-3.6%	·
O=C1NC(=O)/C(=C\c2ccc(OCc3cccc(C(=O)O)c3)c(Cl)c2)N1	0.601µM*	-3.4%	2.24µM*	11.2µM*	?
N/C(=N\OC(=O)Cc1ccccc1)c1cccc(Br)c1	16.9µM*	7.7%	0.9%	6.1%	0.0%
Nc1ncnc2c1nc(Br)n2C1O[C@H]2COP(=O)(O)O[C@@H]2C1O (some centres not stated)	·	·	·	-23.9%	·
Cc1ccc(-c2nc3nc4ccccc4nc3n2Cc2ccco2)cc1	10.7µM*	2.91µM*	12.0%	8.91µM*	3.7%
CS(=O)(=O)N1CCN(c2ccc(NC(=O)c3ccccc3)cc2)CC1	?	?	1.78µM*	10µM*	3.55µM*
Cc1cccc(CN2C(=O)CC(c3ccc(Cl)cc3)c3c(C)nn(-c4nc(C)cc(C)n4)c32)c1 (configuration not stated)	-2.4%	·	·	·	·
CN(c1ccccc1)S(=O)(=O)c1nnc(NC(=O)COc2ccccc2)s1	0.426µM*!	-1.5%	-2.4%	·	2.5%
Cc1cc(-c2nnc(CCC(=O)NCc3cccc(C(F)(F)F)c3)o2)no1	-16.1%	9.3%	7.1%	·	8.6%
COc1ccc(OC)c(S(=O)(=O)N2CCC(C(=O)NC3CC3)CC2)c1	3.3%	2.0%	0.2%	·	-1.8%
CC(=O)Nc1ccc(NC(=O)c2sc3nc4n(c(=O)c3c2C)CCCCC4)cc1	-0.9%	-8.0%	-4.2%	-24.1%	-8.4%
CSc1nnc(-c2ccccc2Cl)o1	?	?	21.9%	13.8%	9.9%
Cc1cc(C(=O)CN2C(=O)C3CC=CCC3C2=O)c(C)n1-c1ccccc1 (configuration not stated)	0.675µM*	?	0.708µM*	-58.4%	0.562µM*
C/C(=N\NC(=O)COc1ccc(C)cc1C(C)C)c1ccc(-n2ccnc2)cc1	1.9µM*	-1.6%	13.7%	9.3%	5.6%
COc1ccccc1NC(=O)Nc1ccccc1C(N)=O	-17.9%	3.4%	0.7%	-0.7%	5.2%
Cc1cc(NC(=O)CCn2c(=O)c3cccn3c3cccnc32)ccc1Br	2.9%	·	·	·	·
CCc1c(C(=O)OCc2ccccc2)[nH]c(C)c1C	23.9µM*	?	?	·	28.2%
CC(=O)c1cnc2nc(SCc3ccc(C)cc3)nn2c1C	-6.9%	0.1%	4.0%	·	-2.7%
CCCCNC(=S)NNC(=O)c1cc(-c2cccnc2)nc2ccccc12	15.1µM*	-0.2%	0.3%	·	-2.0%
CCOc1ccc2nc(N3CCCC(C(=O)NCc4ccc(OC)cc4)C3)sc2c1 (configuration not stated)	2.39µM*	·	·	12.6µM*	·
CSc1nc2sc3c(c2c(=O)n1C)CCC3	-5.9%	2.8%	-1.6%	·	-0.3%
Cc1ccc(/C=C/C(=O)N2CCc3ccccc32)o1	1.9µM*	8.2µM*	2.51µM*	·	2.82µM*
Cc1c(C(=O)N2CCOCC2)c(S(=O)(=O)Nc2ccccc2F)c(C)n1C	-0.7%	-1.2%[9.26 µM]	-2.3%	·	1.9%
CC(O)CNc1ncnc2cc(-c3ccc(F)cc3)sc12 (configuration not stated)	10.7µM*	?	?	·	?
Cc1ccc(/C=N/Nc2cc(C)nc(N3CCOCC3)n2)cc1	2.69µM*	-2.9%	-1.9%	·	-1.5%
SMILES	FLuc modulator	ELG1 genotox	Rab9 promoter act	SMN2 splice enh	NPC1 promoter act
CC1=C(C)CC(C(=O)NCc2cccc(Cl)c2)C(C(=O)O)C1 (configuration not stated)	-0.8%	-1.1%	0.8%	·	0.5%
CCN(CC)S(=O)(=O)c1cc(NC(=O)CCn2[nH]c(=O)ccc2=O)ccc1C	·	2.7%	·	·	·
Clc1cccc(Cl)c1/C=C/c1nc2ccccc2[nH]1	0.675µM*	?	4.47µM*	11.2µM*	3.55µM*
c1ccc2c(c1)CCN(c1nc3cc4c(cc3s1)OCCO4)C2	0.107µM*	?	?	·	?
O=S(=O)(Nc1cccc(-c2cn3ccsc3n2)c1)c1ccc(F)cc1	?	?	6.1%	-24.3%	-2.0%
COc1ccccc1N1CCN(/N=C/c2cccc(OC)c2O)CC1	7.57µM*	?	?	25.1µM*	?

Compound activity from PubChem BioAssay.
